Measurements published in PubChem BioAssay.
Several values for one entry are separate records, joined by “and”; a condition that tells them apart may be missing. Equal values may be shown once. A number with no mark means an inactive call. Activity calls are given as the source filed them.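 How the source made its calls: active means thallium flux through the channel raised or lowered by more than 3 SD from vehicle-only wells, actives on both sides; inactive means the rest.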

What was measured:
Assay in all cases: modulators of BK channel variants, profiling panel, selectivity assay, cell-based, U2OS BacMam, thallium flux, beta subunits (AID 1259406);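 further: initial slope of Thallos dye fluorescence rise after thallium is added; log ratio against the mean of 0.3% DMSO vehicle wells on the same plate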
[1] = tested on: F380Y/beta2Delta; conditions: at 30 µM
[2] = tested on: F380Y/beta4; conditions: at 30 µM
[3] = target: Calcium-activated potassium channel subunit alpha-1 (Homo sapiens) + Leucine-rich repeat-containing protein 26 (Homo sapiens) (UniProt Q12791+Q2I0M4); conditions: F380Y/Slo1WT/gamma1, at 30 µM
[4] = tested on: R275C; conditions: at 30 µM
[5] = tested on: R275C/beta1; conditions: at 30 µM
[6] = tested on: R275C/beta2Delta; conditions: at 30 µM
[7] = tested on: R275C/beta4; conditions: at 30 µM
[8] = tested on: R275C/Slo1WT/beta2; conditions: at 30 µM

Sequence of Calcium-activated potassium channel subunit alpha-1 (Homo sapiens) + Leucine-rich repeat-containing protein 26 (Homo sapiens) (Q2I0M4 whole entry, looked up, one chain of several): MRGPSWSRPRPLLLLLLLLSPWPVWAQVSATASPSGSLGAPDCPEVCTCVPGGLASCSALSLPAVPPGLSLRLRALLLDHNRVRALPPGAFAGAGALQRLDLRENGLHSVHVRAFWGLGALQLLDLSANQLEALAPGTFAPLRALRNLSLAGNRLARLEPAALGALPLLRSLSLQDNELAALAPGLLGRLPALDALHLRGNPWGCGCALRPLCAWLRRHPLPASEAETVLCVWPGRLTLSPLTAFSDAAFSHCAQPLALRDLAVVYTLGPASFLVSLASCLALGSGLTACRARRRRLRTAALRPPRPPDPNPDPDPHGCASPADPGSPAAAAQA

Row | SMILES | log fold change Tl+ flux [1] | log fold change Tl+ flux [2] | log fold change Tl+ flux [3] | log fold change Tl+ flux [4] | log fold change Tl+ flux [5] | log fold change Tl+ flux [6] | log fold change Tl+ flux [7] | log fold change Tl+ flux [8]
1 | C#C[C@]1(O)CC[C@H]2[C@@H]3[C@H](C)CC4=C(CCC(=O)C4)[C@H]3CC[C@@]21C | 0.02 | 0.0383 | 0.094 (active) | -0.0625 | 0.155 (active) | 0.0649 | 0.0734 | 0.0272
2 | COc1ccc(CN2CCN(C(c3ccc(F)cc3)c3ccc(F)cc3)CC2)c(OC)c1OC | -0.015 | 0.0162 | -0.00669 | -0.0264 | -0.0636 | -0.0699 | 0.0197 | -0.00919
3 | O=C1CCc2ccc(OCCCCN3CCN(c4cccc(Cl)c4Cl)CC3)cc2N1 | -0.00576 | 0.0383 | -0.0185 | -0.0555 | 0.056 | 0.0181 | 0.0353 | 0.0373
4 | CN1[C@@H]2CC[C@H]1CC(OC(=O)c1c[nH]c3ccccc13)C2 (some centres not stated) | 0.0725 | 0.0611 | -0.0185 | -0.064 | 0.026 | 0.045 | 0.0432 | 0.00303
5 | Cn1c(NCCN(CCO)CCCc2ccc([N+](=O)[O-])cc2)cc(=O)n(C)c1=O | -0.007 | -0.0379 | 0.0127 | -0.128 (active) | -0.0368 | 0.012 | -0.00107 | 0.0338
6 | O=C(O)CCNC(=O)c1ccc(N=Nc2ccc(O)c(C(=O)O)c2)cc1 | -0.00246 | 0.0201 | 0 | -0.0367 | 0.0608 | 0.0174 | 0.00146 | 0.0188
7 | Nc1nc(F)nc2c1ncn2[C@@H]1O[C@H](CO)[C@@H](O)[C@@H]1O | 0.0109 | -0.0895 | -0.000905 | -0.0205 | -0.0181 | -0.00769 | -0.0294 | -0.0303
8 | CCN1CCCC1CNC(=O)c1cc(S(=O)(=O)CC)c(N)cc1OC (configuration not stated) | 0.0211 | 0.00308 | -0.0597 | -0.0334 | 0.00406 | -0.0411 | -0.0037 | 0.0112
9 | CC(Cc1ccccc1)(NC(=O)CN)c1ccccc1 (configuration not stated) | 0.0679 | 0.0357 | -0.0139 | 0.0158 | 0.0479 | 0.036 | 0.0184 | -0.037
10 | CCOc1cc(CC(=O)N[C@@H](CC(C)C)c2ccccc2N2CCCCC2)ccc1C(=O)O | 0.217 (active) | 0.297 (active) | 0.0882 | -0.00436 | 0.495 (active) | 0.262 (active) | 0.161 (active) | 0.0386
11 | NCC1CCC(C(=O)Oc2ccc(CCC(=O)O)cc2)CC1 (configuration not stated) | -0.0278 | -0.00261 | 0.0182 | -0.0458 | 0.036 | 0.00228 | -0.0367 | -0.00395
12 | CC1(C)S[C@@H]2[C@H](N=CN3CCCCCC3)C(=O)N2[C@H]1C(=O)O | -0.0627 | -0.00589 | -0.0112 | 0.00945 | 0.0251 | 0.116 (active) | -0.0211 | -0.0045
13 | Clc1ccc2nsnc2c1NC1=NCCN1 | -0.0575 | -0.0136 | 0.00637 | 0.0392 | 0.0375 | -0.063 | 0.0661 | 0.00517
14 | NS(=O)(=O)Cc1noc2ccccc12 | -0.0343 | -0.0562 | 0.00637 | -0.021 | 0.0189 | -0.0477 | 0.00838 | -0.0027
15 | CC(C)NCC(O)COc1ccc(COCCOC(C)C)cc1 (configuration not stated) | 0.00366 | 0.0255 | 0.0397 | -0.0696 | -0.003 | -0.0507 | 0.0137 | 0.0109
16 | Cc1nc2ccc(CN(C)c3ccc(C(=O)N[C@@H](CCC(=O)O)C(=O)O)s3)cc2c(=O)[nH]1 | -0.00369 | 0.0379 | -0.00311 | -0.0146 | 0.00396 | -0.00877 | -0.00369 | -0.0401
17 | CC(C)(C)NC(=O)[C@@H]1CN(Cc2cccnc2)CCN1C[C@@H](O)C[C@@H](Cc1ccccc1)C(=O)N[C@H]1c2ccccc2C[C@H]1O | -0.0728 | -0.0768 | 0.0169 | -0.0278 | -0.00667 | -0.0261 | 0.0581 | 0.101 (active)
18 | O=C(CCNNC(=O)c1ccncc1)NCc1ccccc1 | -0.0162 | 0.0308 | 0.00963 | -0.0947 | -0.0338 | 0.038 | 0.0195 | 0.0406
19 | CCN(CC)CC1CCCCN1CC(=O)N1c2ccccc2C(=O)Nc2cccnc21 (configuration not stated) | 0.0497 | -0.01 | 0.0283 | -0.0778 | 0.0108 | 0.0199 | 0.0303 | 0.0393
20 | CCOC(=O)C1=C(C)NC(C)=C(C(=O)OC)C1c1cccc(Cl)c1Cl (configuration not stated) | -0.162 (active) | -0.261 (active) | 0.00637 | -0.00728 | -0.0274 | 0.0156 | 0.114 | -0.0293
21 | O=c1[nH]cnc2c1ncn2[C@H]1CC[C@@H](CO)O1 | 0.0117 | -0.00261 | 0.0216 | -0.0353 | -0.00622 | -0.00829 | 0.000837 | 0.00413
22 | Cc1ccnc2c1NC(=O)c1cccnc1N2C1CC1 | 0.0168 | 0.0216 | -0.00356 | -0.0605 | -0.00377 | 0.0164 | -0.0208 | -0.00118
23 | CN(C/C=C/C#CC(C)(C)C)Cc1cccc2ccccc12 | -0.0506 | -0.0252 | 0.0229 | -0.0273 | -0.3 (active) | -0.238 (active) | -0.00168 | 0.012
24 | Cc1nccn1CC1CCc2c(c3ccccc3n2C)C1=O (configuration not stated) | -0.00534 and 0.0144 | 0.0398 and -0.017 | -0.0199 and 0.0181 | -0.0259 and 0.0252 | -0.00728 and 0.00537 | -0.00652 and 0.0192 | -0.00238 and 0.0058 | 0.0288 and 0.00389
25 | O=C1[C@H]2CCCC[C@H]2C(=O)N1CCCCN1CCN(c2nsc3ccccc23)CC1 | 0.0368 | 0.0464 | -0.0162 | -0.0177 | 0.107 (active) | 0.0344 | 0.0306 | -0.00391
26 | COc1ccc(C(=O)NCc2ccc(OCCN(C)C)cc2)cc1OC | -0.0465 | -0.0244 | -0.0979 (active) | -0.0872 | -0.00904 | -0.0505 | 0.0059 | 0.00939
27 | CN1CCC(=C2c3ccccc3C=Cc3ccccc32)CC1 | 0.14 (active) | 0.137 (active) | -0.0742 | -0.0182 | 0.194 (active) | 0.144 (active) | 0.0955 (active) | 0.0256
28 | CNS(=O)(=O)Cc1ccc2[nH]cc(CCN(C)C)c2c1 | 0.0184 | 0.00469 | -0.0149 | 0.0314 | -0.0158 | 0.00098 | -0.0449 | 0.0327
29 | CCOC(=O)[C@H](CCc1ccccc1)N[C@@H](C)C(=O)N1[C@H](C(=O)O)C[C@@H]2CCC[C@@H]21 | 0.0153 and 0.0206 | 0.00789 and 0.00803 | -0.0126 and 0.00594 | 0.0107 and 0.01 | -0.0118 and -0.0507 | -0.0152 and 0.00655 | 0.00822 and 0.0154 | -0.0515 and 0.000239
